According to article PMC4336329 (PLoS ONE, 2015):
Among all 310,000 compounds or so, about 14,000 (4.5%) showed an effect of 50% or more. The effect is printed as a negative number. The entries come from a sample that favours strong results as a whole.

Target: human ether-à-go-go-related gene (hERG) potassium channel (human, UniProt Q12809)
Assay: primary screen, population patch clamp on CHO cells stably expressing hERG; higher = less effect of the substance
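Also: peak tail current of the secondary pulse compared with the same well before compound.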

human ether-à-go-go-related gene (hERG) potassium channel, sequence (Q12809 whole entry, looked up): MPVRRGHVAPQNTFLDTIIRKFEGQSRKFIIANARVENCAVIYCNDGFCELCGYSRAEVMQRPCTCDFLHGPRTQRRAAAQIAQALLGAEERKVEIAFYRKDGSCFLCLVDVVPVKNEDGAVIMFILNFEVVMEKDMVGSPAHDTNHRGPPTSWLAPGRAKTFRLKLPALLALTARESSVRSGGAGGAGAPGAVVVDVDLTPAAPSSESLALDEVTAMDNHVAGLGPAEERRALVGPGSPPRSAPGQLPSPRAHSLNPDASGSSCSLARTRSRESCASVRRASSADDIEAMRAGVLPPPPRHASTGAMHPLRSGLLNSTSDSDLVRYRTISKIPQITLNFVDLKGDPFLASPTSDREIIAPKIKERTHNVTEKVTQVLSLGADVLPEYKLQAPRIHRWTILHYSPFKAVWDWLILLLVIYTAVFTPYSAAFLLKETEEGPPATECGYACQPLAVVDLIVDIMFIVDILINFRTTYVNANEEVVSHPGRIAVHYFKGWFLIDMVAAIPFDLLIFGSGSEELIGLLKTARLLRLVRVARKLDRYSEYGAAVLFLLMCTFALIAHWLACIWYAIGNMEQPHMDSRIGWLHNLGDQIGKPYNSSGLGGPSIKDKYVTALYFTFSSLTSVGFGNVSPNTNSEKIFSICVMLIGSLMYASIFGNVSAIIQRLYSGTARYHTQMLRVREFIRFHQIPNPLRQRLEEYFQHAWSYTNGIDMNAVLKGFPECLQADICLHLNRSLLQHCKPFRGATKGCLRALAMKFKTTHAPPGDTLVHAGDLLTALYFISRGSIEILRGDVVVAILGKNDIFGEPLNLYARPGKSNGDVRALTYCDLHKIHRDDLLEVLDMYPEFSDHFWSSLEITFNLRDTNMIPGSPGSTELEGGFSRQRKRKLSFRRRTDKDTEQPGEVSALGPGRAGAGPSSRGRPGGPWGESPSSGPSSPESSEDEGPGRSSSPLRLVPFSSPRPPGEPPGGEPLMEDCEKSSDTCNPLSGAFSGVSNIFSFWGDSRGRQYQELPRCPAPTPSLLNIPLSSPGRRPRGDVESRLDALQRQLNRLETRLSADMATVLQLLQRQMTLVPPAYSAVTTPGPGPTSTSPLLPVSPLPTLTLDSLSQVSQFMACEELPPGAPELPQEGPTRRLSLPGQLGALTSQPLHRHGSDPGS

| SMILES | hERG current change (%, negative = inhibition) at 10uM [%] |
| --- | --- |
| CCOc1cc(C(=O)N/N=C(\C)Cc2ccc(OC)cc2)cc(OCC)c1OCC | -3.15 |
| COc1ccc(C2c3[nH]c4ccccc4c3CCN2Cc2ccoc2)c(F)c1 (centres unmarked) | -36.9 |
| N#Cc1cc(NC2CCCC2)c([N+](=O)[O-])cc1C#N | -5.68 |
| CN(C)c1ccc(/C=C2\NC(=S)N(Cc3ccccc3)C2=O)cc1 | -0.668 |
| COc1ccc(S(=O)(=O)N2CCN(CC(=O)Nc3ccccc3Cl)CC2)cc1 | -1.6 |
| Cn1c(=O)n(Cc2ccccc2)c(=O)c2c1nc1n2CCCN1Cc1ccccc1 | -31.1 |
| Cc1ccc(NC(=O)Cn2nc(C(=O)Nc3ccc(C)cc3)ccc2=O)cc1 | 10.8 |
| Cc1ccccc1C1c2[nH]c3ccccc3c2CCN1CCCn1cccn1 (centres unmarked) | -20.3 |
| COc1ccc(NC(NC(=O)c2cccnc2)C(Cl)(Cl)Cl)cc1 (centres unmarked) | 29.3 |
| CCOC(=O)Cc1csc(NS(=O)(=O)Cc2ccccc2)n1 | 3.54 |
| O=C(C1CCN(Cc2ccc(F)cc2)CC1)N1CCN(C/C=C/c2ccccc2)CC1.O=C(O)C(=O)O | -63.6 |
| O=C(NCCCN1CCCC1=O)c1cccc(S(=O)(=O)Nc2ccc(F)cc2)c1 | -24.5 |
| CSc1ccc(/C=N/NC(=O)CN2CCN(Cc3ccc(C)cc3)CC2)cc1 | -63.2 |
| CC(=O)/C=C(\C)Nc1ccccc1O | 21.3 |
| CCOC(=O)c1cnn(-c2ccccc2)c1NC(=O)CSc1nnc(-c2cccs2)n1CC | -69.5 |
| CCN1C(=O)Nc2cccc3cccc1c23 | 1.65 |
| Cc1ccc(C)c(CN2CCC(CNC(=O)Nc3ccc(F)c(Cl)c3)CC2)c1 | -65 |
| CCn1cc(C(=O)NCc2cccc(F)c2)c(=O)c2cc(F)c(N3CCN(C(=O)c4ccco4)CC3)cc21 | -21 |
| CCCCCc1cc(=O)oc2c(C(CCN3CCCC(C)C3)c3ccc4c(c3)OCO4)c(OC)cc(OC)c12 (centres unmarked) | -7.33 |
| O=C(Cc1ccccc1)Nc1cc([N+](=O)[O-])ccc1N1CCOCC1 | -36.2 |
| COc1ccc(Nc2c(C)cccc2C)cc1 | 17.7 |
| CCN1C[C@]2(COC)CC[C@H](OC)[C@@]34C1[C@]1(OCO[C@@]15C[C@H](OC)[C@H]1C[C@@H]3[C@@H]5[C@H]1OC)[C@@H](O)[C@H]24 | 10.5 |
| O=c1[nH]c2ccc(Cl)cc2c(-c2ccccc2)c1CN1CCOCC1 | -14.7 |
| Cc1cc(C(=O)Nc2ccc3c(c2)OCCO3)c(C)o1 | 4.25 |
| CCOc1ccc(N=C(/C(C(=O)C(=O)N2CCOCC2)=C(\O)c2ccccc2)c2ccccc2)cc1 | 27.7 |
| CCOC(=O)c1c(C)[nH]c(C)c1C(=O)COC(=O)c1nc2nccc(C)n2n1 | 24.8 |
| Cl.OCCNCc1cccc(OCc2ccc(Cl)cc2)c1 | -12.9 |

| SMILES | hERG current change (%, negative = inhibition) at 10uM [%] |
| --- | --- |
| Cc1[nH]c2ccccc2c1SCCN | 2.5 |
| COc1ccccc1N(C)S(=O)(=O)c1ccc(C(=O)NCc2ccc3c(c2)OCO3)cc1 | 4.2 |
| Cc1cc(C)c(NC(=O)CSc2nnc(CN3CCOCC3)n2C)c(C)c1 | 13.5 |
| COc1ccc(OCCNC(=S)Nc2cccc3ccccc23)cc1 | 3.79 |
| COc1ccccc1NC(=O)N(CCN1CCOCC1)Cc1cc2cc(C)cc(C)c2[nH]c1=O | -33.2 |
| COc1ccc(C(=S)N2CCCC2)cc1Br | -7.39 |
| C[n+]1c2n(c3ccccc31)N=C(c1cc(C(C)(C)C)c(O)c(C(C)(C)C)c1)CS2.[Br-] | -77.6 |
| CN1CCN(C(=O)/C(=C/c2cccc([N+](=O)[O-])c2)NC(=O)c2ccccc2)CC1 | -72.6 |
| CC(=O)Nc1ccc(S(=O)(=O)N[C@@H](C)C(=O)Nc2ccc(N3CCOCC3)cc2)cc1 | 15.1 |
| O=S(=O)(Nc1nc(CN2CCOCC2)nc2sc3c(c12)CCCC3)c1cc(F)ccc1F | -34.9 |
| Cc1cccc(NC(=S)NC(C)C(c2cccs2)N2CCN(C)CC2)c1C (centres unmarked) | -60.5 |
| CCCS(=O)(=O)N1CCN(S(=O)(=O)c2ccc(F)cc2)CC1 | 10.6 |
| Cc1ccc(Oc2nc(CN3CCOCC3)nc3sc4c(c23)CCC(C)C4)cc1C (centres unmarked) | 7.99 |
| CCS(=O)(=O)N1CCN(Cc2ccccc2OC)CC1.O=C(O)C(=O)O | 11.7 |
| CCc1ccc2[nH]c(=O)c(CN(CCCN3CCOCC3)C(=O)Nc3ccc(Cl)cc3)cc2c1 | -65.6 |
| COCCN(CCOC)C(=S)Nc1ccccc1Cl | 6.62 |
| CCN1CCN(Cc2cc(OC)c(OC)cc2[N+](=O)[O-])CC1 | 8.59 |
| O=C(NCCCN1CCOCC1)c1cc(-c2ccc(Cl)s2)nc2ccccc12 | -44.1 |
| O=C(Nc1cccc(O)c1)c1cc(-c2ccc3c(c2)OCO3)on1 | 11.3 |
| COC(=O)C1=COC(C)C2CN3CCc4c([nH]c5ccccc45)C3CC12 (centres unmarked) | -34.3 |
| Br.CCCn1c(=N)n(CC(=O)O)c2ccccc21 | -5.8 |
| COc1cccc(CN(C)C(=O)c2cc(S(=O)(=O)NC3CCCCC3)ccc2C)c1OC | -4.41 |
| CCOC(=O)C1(Cc2ccc(Cl)cc2)CCN(C(C)CCn2cccn2)CC1 (centres unmarked) | -87.2 |
| Cc1nn(-c2ccc(C(=O)OC(C)C)cc2)c(C)c1[N+](=O)[O-] | 4.98 |
| CCOC(=O)c1c(C)nsc1NC(=O)c1ccco1 | -4.79 |
| CC(=O)c1cccc(CN2CCN(Cc3ccccc3)C(CCO)C2)c1 (centres unmarked) | -1.84 |
